# According to the supplement of paper PMC8728848:
# Only a selection was taken, and the strongest signals are over-represented in it overall.
# Tests used:
# Assay in all cases: glycan array binding signal (z-score within array); higher = stronger binding
# Conditions in all cases: glycan notation: IUPAC condensed, linker removed
# [1] = target: Fuc(a1-2)Gal(b1-3)GalNAc(b1-3)Gal
# How it was run: (§1)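 The binding signal is a Z-score computed within each array and averaged over linkers. Arrays of the same protein sequence at different concentrations or buffers were also averaged together. Data originate from 3228 arrays in the Consortium for Functional Glycomics database, kept only where the protein sequence was available.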
# [2] = target: Fuc(a1-2)Gal(b1-3)GalNAc(b1-3)Gal(a1-4)Gal(b1-4)Glc
# How it was run: as §1
# [3] = target: Fuc(a1-2)Gal(b1-3)GlcNAc6S
# How it was run: as §1
# [4] = target: Fuc(a1-2)Gal(b1-4)GlcNAc(b1-3)Gal(b1-4)GlcNAc
# How it was run: as §1
# [5] = target: Fuc(a1-2)Gal(b1-4)GlcNAc(b1-3)GalNAc
# How it was run: as §1
# [6] = target: Fuc(a1-2)Gal(b1-4)[Fuc(a1-3)]GlcNAc(b1-3)Gal(b1-4)[Fuc(a1-3)]GlcNAc(b1-3)Gal(b1-4)[Fuc(a1-3)]GlcNAc
# How it was run: as §1
# [7] = target: Fuc(a1-2)Gal6S(b1-4)Glc6S
# How it was run: as §1
# [8] = target: Fuc(a1-2)[Gal(a1-3)]Gal(b1-3)GlcNAc
# How it was run: as §1
# [9] = target: Fuc(a1-2)[Gal(a1-4)]Gal(b1-4)GlcNAc
# How it was run: as §1
# [10] = target: Fuc(a1-2)[GalNAc(a1-3)]Gal(b1-4)GlcNAc(b1-3)Gal(b1-4)GlcNAc(b1-3)Gal(b1-4)GlcNAc
# How it was run: as §1
# [11] = target: Fuc(a1-2)[GalNAc(a1-3)]Gal(b1-4)GlcNAc(b1-3)[Fuc(a1-2)[GalNAc(a1-3)]Gal(b1-4)GlcNAc(b1-6)]GalNAc
# How it was run: as §1
# [12] = target: Fuc(a1-3)[Gal(b1-4)]Glc6S
# How it was run: as §1
# [13] = target: Fuc(a1-3)[Gal(b1-4)]GlcNAc(b1-3)GalNAc
# How it was run: as §1
# [14] = target: Fuc(a1-3)[Gal(b1-4)]GlcNAc(b1-6)GalNAc
# How it was run: as §1
# [15] = target: Fuc(a1-3)[GalNAc(b1-4)]GlcNAc
# How it was run: as §1
# Gal(a1-4)GlcNAc = target: Gal(a1-4)GlcNAc
# How it was run: as §1
# Gal(b1-2)Gal = target: Gal(b1-2)Gal
# How it was run: as §1
# Gal(b1-3)Gal(b1-4)GlcNAc = target: Gal(b1-3)Gal(b1-4)GlcNAc
# How it was run: as §1
# [16] = target: Gal(b1-3)GalNAc(a1-3)[Fuc(a1-2)]Gal(b1-4)Glc
# How it was run: as §1
# [17] = target: Gal(b1-3)GlcNAc(b1-3)GalNAc
# How it was run: as §1
# Gal(b1-3)GlcNAc6S = target: Gal(b1-3)GlcNAc6S
# How it was run: as §1
# [18] = target: Gal(b1-3)[GlcNAc(b1-6)]GalNAc
# How it was run: as §1
# Gal(b1-4)Glc6S = target: Gal(b1-4)Glc6S
# How it was run: as §1
# [19] = target: Gal(b1-4)GlcNAc(b1-2)Man(a1-3)[GlcNAc(b1-4)][Gal(b1-4)GlcNAc(b1-2)Man(a1-6)]Man(b1-4)GlcNAc(b1-4)GlcNAc
# How it was run: as §1
# [20] = target: Gal(b1-4)GlcNAc(b1-2)[Gal(b1-4)GlcNAc(b1-4)]Man(a1-3)[Gal(b1-4)GlcNAc(b1-2)Man(a1-6)]Man(b1-4)GlcNAc(b1-4)GlcNAc
# How it was run: as §1
# [21] = target: Gal(b1-4)GlcNAc(b1-3)Gal(b1-3)GlcNAc
# How it was run: as §1
# [22] = target: Gal(b1-4)GlcNAc(b1-3)Gal(b1-4)GlcNAc(b1-2)Man(a1-3)[Gal(b1-4)GlcNAc(b1-3)Gal(b1-4)GlcNAc(b1-2)Man(a1-6)]Man(b1-4)GlcNAc(b1-4)[Fuc(a1-6)]GlcNAc
# How it was run: as §1
# [23] = target: Gal(b1-4)GlcNAc(b1-3)Gal(b1-4)GlcNAc(b1-3)Gal(b1-4)GlcNAc(b1-3)Gal(b1-4)GlcNAc(b1-3)Gal(b1-4)GlcNAc(b1-2)Man(a1-3)[Gal(b1-4)GlcNAc(b1-3)Gal(b1-4)GlcNAc(b1-3)Gal(b1-4)GlcNAc(b1-3)Gal(b1-4)GlcNAc(b1-3)Gal(b1-4)GlcNAc(b1-2)Man(a1-6)]Man(b1-4)GlcNAc(b1-4)GlcNAc
# How it was run: as §1
# [24] = target: Gal(b1-4)GlcNAc(b1-3)Gal(b1-4)GlcNAc(b1-6)[Gal(b1-3)]GalNAc
# How it was run: as §1
# [25] = target: Gal(b1-4)GlcNAc(b1-3)[Gal(b1-4)GlcNAc(b1-6)]Gal(b1-4)GlcNAc
# How it was run: as §1
# Gal6S(b1-3)GlcNAc6S = target: Gal6S(b1-3)GlcNAc6S
# How it was run: as §1
# GalNAc4S6S(b1-4)GlcNAc = target: GalNAc4S6S(b1-4)GlcNAc
# How it was run: as §1
# Glc(a1-4)Glc = target: Glc(a1-4)Glc
# How it was run: as §1
# [26] = target: GlcA3S(b1-3)Gal(b1-4)GlcNAc(b1-3)Gal(b1-4)Glc
# How it was run: as §1
# [27] = target: GlcNAc(a1-4)Gal(b1-3)GlcNAc
# How it was run: as §1
# [28] = target: GlcNAc(b1-2)Man(a1-3)[GlcNAc(b1-2)Man(a1-6)]Man(b1-4)GlcNAc(b1-4)GlcNAc
# How it was run: as §1
# Man(a1-3)[Man(a1-6)]Man = target: Man(a1-3)[Man(a1-6)]Man
# How it was run: as §1
# Man(a1-6)Man = target: Man(a1-6)Man
# How it was run: as §1
# [29] = target: Neu5Ac(a2-3)Gal(b1-3)GalNAc6S
# How it was run: as §1
# [30] = target: Neu5Ac(a2-3)Gal(b1-4)GlcNAc(b1-2)[Neu5Ac(a2-3)Gal(b1-4)GlcNAc(b1-4)]Man(a1-3)[GlcNAc(b1-4)][Neu5Ac(a2-3)Gal(b1-4)GlcNAc(b1-2)[Neu5Ac(a2-3)Gal(b1-4)GlcNAc(b1-6)]Man(a1-6)]Man(b1-4)GlcNAc(b1-4)GlcNAc
# How it was run: as §1
# [31] = target: Neu5Ac(a2-3)Gal(b1-4)GlcNAc(b1-3)Gal(b1-4)GlcNAc(b1-2)Man(a1-3)[Neu5Ac(a2-3)Gal(b1-4)GlcNAc(b1-3)Gal(b1-4)GlcNAc(b1-2)Man(a1-6)]Man(b1-4)GlcNAc(b1-4)GlcNAc
# How it was run: as §1
# [32] = target: Neu5Ac(a2-3)Gal(b1-4)GlcNAc(b1-3)Gal(b1-4)GlcNAc(b1-3)GalNAc
# How it was run: as §1
# [33] = target: Neu5Ac(a2-3)Gal(b1-4)[Fuc(a1-3)]GlcNAc(b1-3)GalNAc
# How it was run: as §1
# [34] = target: Neu5Ac(a2-3)Gal6S(b1-4)[Fuc(a1-3)]GlcNAc
# How it was run: as §1
# [35] = target: Neu5Ac(a2-3)[GalNAc(b1-4)]Gal(b1-4)Glc
# How it was run: as §1
# [36] = target: Neu5Ac(a2-6)Gal(b1-3)GlcNAc(b1-3)[Gal(b1-4)GlcNAc(b1-6)]Gal(b1-4)Glc
# How it was run: as §1
# [37] = target: Neu5Ac(a2-6)Gal(b1-4)GlcNAc(b1-3)Gal(b1-4)GlcNAc(b1-3)GalNAc
# How it was run: as §1
# [38] = target: Neu5Ac(a2-6)Gal(b1-4)GlcNAc6S
# How it was run: as §1
# [39] = target: Neu5Ac(a2-8)Neu5Ac(a2-3)[Gal(b1-3)GalNAc(b1-4)]Gal(b1-4)Glc
# How it was run: as §1
# [40] = target: Neu5Gc(b2-6)Gal(b1-4)GlcNAc
# How it was run: as §1
binder,measurement,setting,value
TAL6-4LysM (Trichoderma atroviride) (protein) AADSIPSISPTGIITPTPTQSGMVSNCNKFYDVHSNDGCSAIASSQHVDLSSLYKWNPAIKTDCSGLQASVYVCIGILTTSMSTTSKLPTTTSKPSTTSKPPTGITTPTPTQSGMVKNCNKFYDVHSGDGCSAIASSQKVNLSSFYLWNPAVKTDCSGLQASVFVCIGTLTTSMSTTTSKLPTTTSKPSTTSKPPTGIITPTPTQNGMVKNCNKFYDVHSGDGCSAIASSQKVNLSSFYLWNPAVKTDCSGLQASVFVCVGTATTTTAAGITTPTPTQSGMVSGCNKFYDVHAGDGCSAIASSQKIALSSLYKWNPAVKTDCSGLQASVYICIGVGNAAAARVTGALEQKLISEEDLNSAVDHHHHHH,glycan array binding signal (z-score),[1],-0.335
same,glycan array binding signal (z-score),[2],-1.13
same,glycan array binding signal (z-score),[3],1.83
same,glycan array binding signal (z-score),[4],0.858
same,glycan array binding signal (z-score),[5],-0.49
same,glycan array binding signal (z-score),[6],0.899
same,glycan array binding signal (z-score),[7],-0.234
same,glycan array binding signal (z-score),[8],-0.6
same,glycan array binding signal (z-score),[9],2.32
same,glycan array binding signal (z-score),[10],-0.51
same,glycan array binding signal (z-score),[11],-0.157
same,glycan array binding signal (z-score),[12],0.195
same,glycan array binding signal (z-score),[13],-0.606
same,glycan array binding signal (z-score),[14],-0.062
same,glycan array binding signal (z-score),[15],3.19
same,glycan array binding signal (z-score),Gal(a1-4)GlcNAc,2.59
same,glycan array binding signal (z-score),Gal(b1-2)Gal,0.734
same,glycan array binding signal (z-score),Gal(b1-3)Gal(b1-4)GlcNAc,2.92
same,glycan array binding signal (z-score),[16],-0.473
same,glycan array binding signal (z-score),[17],0.663
same,glycan array binding signal (z-score),Gal(b1-3)GlcNAc6S,3.15
same,glycan array binding signal (z-score),[18],2.39
same,glycan array binding signal (z-score),Gal(b1-4)Glc6S,-0.334
same,glycan array binding signal (z-score),[19],-0.532
same,glycan array binding signal (z-score),[20],3.53
same,glycan array binding signal (z-score),[21],-0.823
same,glycan array binding signal (z-score),[22],-0.014
same,glycan array binding signal (z-score),[23],-0.74
same,glycan array binding signal (z-score),[24],1.17
same,glycan array binding signal (z-score),[25],0.074
same,glycan array binding signal (z-score),Gal6S(b1-3)GlcNAc6S,0.018
same,glycan array binding signal (z-score),GalNAc4S6S(b1-4)GlcNAc,1.16
same,glycan array binding signal (z-score),Glc(a1-4)Glc,-0.584
same,glycan array binding signal (z-score),[26],1.02
same,glycan array binding signal (z-score),[27],-0.119
same,glycan array binding signal (z-score),[28],2.79
same,glycan array binding signal (z-score),Man(a1-3)[Man(a1-6)]Man,3.24
same,glycan array binding signal (z-score),Man(a1-6)Man,-1.37
same,glycan array binding signal (z-score),[29],0.743
same,glycan array binding signal (z-score),[30],-1.17
same,glycan array binding signal (z-score),[31],2.52
same,glycan array binding signal (z-score),[32],-0.304
same,glycan array binding signal (z-score),[33],-0.18
same,glycan array binding signal (z-score),[34],-1.06
same,glycan array binding signal (z-score),[35],-1.03
same,glycan array binding signal (z-score),[36],0.176
same,glycan array binding signal (z-score),[37],3.9
same,glycan array binding signal (z-score),[38],1.36
same,glycan array binding signal (z-score),[39],-0.586
same,glycan array binding signal (z-score),[40],-0.286
